# HT1080 IDH1KD tx: toxicity to HT-1080 IDH1 knockdown cells (counter line); HT-1080 IDH1 knockdown viability, ATP luminescence, 48 h; 2% of 360,000 active; AID 686971; Potency, µM (doses to about 46.1 µM), for inactives: at the top dose activity, negative = toxicity, most hits filed as cytotoxic;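 further: 0% = DMSO wells and -100% = cell-free medium wells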
#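 Luminescent ATP read-out (CellTiter-Glo, 10 min at room temperature) after 48 h compound exposure at 37 °C gave viability of IDH1-knockdown HT-1080 cells. Activity was normalised to DMSO and cell-free wells, then fitted as concentration-response curves.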
# KB-3-1 tox: kills parental KB-3-1 adenocarcinoma cells | KB-3-1 viability, CellTiter-Glo ATP luminescence, 72 h | Potency, µM (top dose mostly 46.1 µM), usual class: cytotoxic | 1.4% of 400,000 active; further: nearly all actives have a fitted effect of over 60% in size
#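 Cells are dispensed, compounds pinned in, plates held at 37 °C for 72 h, then CellTiter-Glo is added and luminescence read after 10 minutes. Cell line: parental KB-3-1 in phenol-red-free DMEM, 10% FBS.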
# KB-V1 cytotox: KB-V1 MDR subline cytotoxicity. 3.4% of 400,000 active. Potency, µM (doses to about 46.1 µM), most hits filed as cytotoxic. KB-V1 MDR cells viability, CellTiter-Glo, 72 h; further: nearly all actives have a fitted effect of over 60% in size
#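 Cells of the MDR subline KB-V1 are plated, dosed with compound at multiple concentrations, and incubated 72 h at 37 degrees C; CellTiter-Glo is then added and luminescence read after 10 min.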
# HT1080-NT tox: kills 2HG-producing HT-1080-NT fibrosarcoma cells. HT-1080-NT fibrosarcoma viability, CellTiter-Glo ATP luminescence, 48 h. Potency, µM (doses to about 46.1 µM), inactives show top-dose activity, negative = less viability, actives largely listed as cytotoxic. 1.6% of 360,000 active. AID 686970;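 further: NT is the 2HG producing partner of a matched IDH1 knockdown line; 0% = DMSO-treated cells and -100% = media-only wells without cells; nearly all actives have a fitted effect of over 55% in size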
#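 Viability by CellTiter-Glo luminescence after 48 h compound exposure at 37C of HT-1080-NT cells (750/well, RPMI, 5% FBS). % activity scaled between DMSO wells and medium-only wells, then curve-fitted and categorized by curve class.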
# * = called active by the depositor; i = inactive; ? = inconclusive; . = no result shown; ! = not confirmed by another sample; [ ] = remark or other dose. Compounds with a hit are over-represented: about 5.7% of the library has one in this group of screens. The call rests on the fitted dose curve; in most records, active means well fitted curve in the direction sought with a large enough effect; inconclusive means small, poorly fitted or top-dose-only effect, or another doubt; inactive means no such curve, though single readings can be large; an effect the other way counts as inactive or inconclusive. Unless noted, on the % scale 0 is the no-effect control and ±100 the full control effect; potency means the concentration at half of the fitted maximal effect.
SMILES,HT1080 IDH1KD tx,KB-3-1 tox,KB-V1 cytotox,HT1080-NT tox
CC(C(=O)Nc1cc(C(F)(F)F)ccc1Cl)n1nnc2sc3c(c2c1=O)CCCC3 (stereo unspecified),.,i,i,.
CCn1c(O)c(/C=C2\C=NN=C2c2ccc(C)cc2)sc1=S,4%,i,i,13%
O=C(CCCc1nc2ccccc2s1)NCc1ccccc1,13%,i,23µM*,5%
O=C(CSc1c(Cl)cccc1Cl)NC1CCCc2ccccc21 (stereo unspecified),-2%,i,15µM*,-22%
CN(Cc1cnc2nc(N)nc(N)c2n1)c1ccc(C(=O)NC(CCC(=O)O)C(=O)O)c2ccccc12 (stereo unspecified),0.0058µM*,?,i,?
CCCC(=O)O[C@]1(C(=O)CCl)[C@@H](C)C[C@H]2[C@@H]3CCC4=CC(=O)C=C[C@]4(C)[C@@]3(F)C(=O)C[C@@]21C,-16%,i,13µM*,0%
COc1cccc(S(=O)(=O)Nc2cccc(C(=O)N3CCCCCC3)c2)c1,1%,i,15µM*,8%
COCCn1c(=NC(=O)c2ccc(S(=O)(=O)N3CCc4ccccc4C3)cc2)sc2cc(S(N)(=O)=O)ccc21,-13%,i,i,-13%
CCCCCCCNC(=O)C1(CC2CC(c3cccc(Br)c3)=NO2)CCN(C(=O)C2(C)CC2)CC1 (stereo unspecified),-16%,?,?,-16%
O=C(COc1ccc(Cl)cc1Cl)NCc1ccncc1,6%,i,18µM*,-5%
COc1ccccc1-c1cnc(C(O)c2ccc(Cl)c(Cl)c2)[nH]1 (stereo unspecified),?,?,23µM*,-27%
COc1ccc(-c2c(C)[nH]n3c(=O)c(Cc4ccccc4)c(C)nc23)cc1,?,?,16µM*,-16%
COc1ccc(C(=O)Nc2ccccc2N2CCOCC2)cc1Br,7%,i,i,11%
COc1cc([N+](=O)[O-])ccc1N/C=C/C(=O)c1cccs1,?,5.2µM*,3.3µM*,4%[9.24 µM]
CC(=O)Nc1ccc(-c2ccnc3c2CC(C)(C(=O)Nc2cccc(OC(F)(F)F)c2)O3)cc1 (stereo unspecified),?,?,?,26µM*
COc1ccc(CNC(=O)c2sc3nc4n(c(=O)c3c2C)CCC4)cc1,.,i,i,.
CCOc1ccc(CN2C(=O)c3ccccc3Sc3ccc(C(=O)NCCCN4CCOCC4)cc32)cc1,?,18µM*!,?,?
COC(=O)c1cccc(NS(=O)(=O)c2ccc(OC)c(OC)c2)c1C,-5%,i,?,0%
Cc1ccc(C2CC(c3cccs3)=NN2C(=O)CCl)cc1 (stereo unspecified),4.1µM*,?,?,4.6µM*
Cc1nn(Cc2ccc(Cl)cc2)c(C)c1NC(=O)c1cc(-c2ccc3c(c2)OCO3)on1,.,4.1µM*,i,.
Cc1cccc(OCC(=O)Nc2ccccc2C(=O)OCc2cc(=O)n3ccsc3n2)c1,.,i,i,.
Cc1ccc(Cl)cc1NC(=O)Nc1cn(CC(C)C)c(=O)c2ccccc12,.,i,?,.
c1ccc(N2CCN(Cc3cnc(N4CCOCC4)s3)CC2)cc1,-12%,i,13µM*,-12%
O=C(NC1CC1)c1cccc(NC(=O)c2cnn(-c3ccccc3)n2)c1,7%,i,15µM*,3%
Cc1ccccc1N1CCN(C(=S)c2ccc([N+](=O)[O-])cc2)CC1,0%,i,16µM*,-6%
SMILES,HT1080 IDH1KD tx,KB-3-1 tox,KB-V1 cytotox,HT1080-NT tox
C=C(CN(C)C)C(=O)c1ccc(C)cc1C,5.8µM*,?,?,?
Cc1ccccc1OCC(=O)NNC(=O)Nc1ccc(Cl)cc1,4.6µM*,4.1µM*,5.2µM*,6.5µM*
O=C(CSc1ccc(-c2ccco2)nn1)Nc1ccc(F)cc1,1%,i,10µM*,-7%
COc1ccc(Cl)cc1NC(=O)C1CCCN(c2ncnc3onc(C)c23)C1 (stereo unspecified),.,i,?,.
c1ccc2[nH]c(CN3CCN(c4ncnc5c4oc4ccccc45)CC3)nc2c1,-29%,i,i,?
CCC(C)NC(=O)CSC1=Nc2ccccc2C2=NC(CC(=O)NCc3ccccc3)C(=O)N12 (stereo unspecified),20%,i,i,3%

# Assay outcomes deposited in PubChem BioAssay by National Center for Advancing Translational Sciences (NCATS).
